Data as given in PubChem BioAssay (NCATS).
Records with an inconclusive call do not appear. Entries that show only a call come without a potency. Activity calls are given as the source filed them. The call rests on the fitted dose curve; in most records, active means well fitted curve in the direction sought with a large enough effect; inconclusive means small, poorly fitted or top-dose-only effect, or another doubt; inactive means no such curve, though single readings can be large; an effect the other way counts as inactive or inconclusive.

Assays:
[1] = biological target: Voltage-gated inwardly rectifying potassium channel KCNH2 (Homo sapiens) (UniProt Q12809); assay: qHTS Assay for Small Molecule Inhibitors of the Human hERG Channel Activity (AID 588834);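 further: lower thallium flux fluorescence means stronger hERG block; nearly all actives have a fitted effect of over 50% in size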; further: potency means the concentration at half of the fitted maximal effect
Summary of the method: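 U2OS cells transduced with hERG via BacMam (MOI ~100), plated 2000/well, loaded with FluxOR thallium dye, compound ~10 min, then stimulation buffer; fluorescence decrease read kinetically; AC50 from Hill fits.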

[2] = biological target: Luciferin 4-monooxygenase (Photinus pyralis) (UniProt P08659); assay: Biochemical firefly luciferase enzyme assay for NPC (AID 624030); further: nearly all actives have a fitted effect of over 70% in size; further: potency means the concentration at half of the fitted maximal effect
Summary of the method: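 Counter-screen for direct inhibition of the luciferase enzyme by approved-drug library compounds, run at 10 nM enzyme in 50 mM Tris acetate (final). Luminescence was read within 5 min of enzyme-buffer addition and normalized to PTC124 versus DMSO (0%).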

[3] = S16 Schwann cell viability assay (CellTiter-Glo assay) (AID 624031);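 further: cellular ATP luminescence as a viability measure; series mostly up to about 58 µM; nearly all actives have a fitted effect of over 70% in size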
Summary of the method: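 Native S16 rat Schwann cells in DMEM/10% FBS without phenol red were incubated overnight, then exposed to compounds for 24 h at 37 °C/5% CO2. Viability was read as ATP luminescence (CellTiter-Glo), normalized to no-cell wells and DMSO (0%).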

[4] = S16 Schwann cell PMP22 intronic element firefly luciferase assay (AID 624032); further: series mostly up to about 58 µM; nearly all actives have a fitted effect of over 30% in size
Summary of the method: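 Rat S16 Schwann cells stably carrying a PMP22 intronic element-driven Fluc reporter were seeded overnight, then exposed to compounds for 24 h at 37 °C. Luminescence was normalized to PTC124 (positive control) and DMSO (0% activity).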

Voltage-gated inwardly rectifying potassium channel KCNH2 (Homo sapiens), sequence (Q12809 whole entry, looked up): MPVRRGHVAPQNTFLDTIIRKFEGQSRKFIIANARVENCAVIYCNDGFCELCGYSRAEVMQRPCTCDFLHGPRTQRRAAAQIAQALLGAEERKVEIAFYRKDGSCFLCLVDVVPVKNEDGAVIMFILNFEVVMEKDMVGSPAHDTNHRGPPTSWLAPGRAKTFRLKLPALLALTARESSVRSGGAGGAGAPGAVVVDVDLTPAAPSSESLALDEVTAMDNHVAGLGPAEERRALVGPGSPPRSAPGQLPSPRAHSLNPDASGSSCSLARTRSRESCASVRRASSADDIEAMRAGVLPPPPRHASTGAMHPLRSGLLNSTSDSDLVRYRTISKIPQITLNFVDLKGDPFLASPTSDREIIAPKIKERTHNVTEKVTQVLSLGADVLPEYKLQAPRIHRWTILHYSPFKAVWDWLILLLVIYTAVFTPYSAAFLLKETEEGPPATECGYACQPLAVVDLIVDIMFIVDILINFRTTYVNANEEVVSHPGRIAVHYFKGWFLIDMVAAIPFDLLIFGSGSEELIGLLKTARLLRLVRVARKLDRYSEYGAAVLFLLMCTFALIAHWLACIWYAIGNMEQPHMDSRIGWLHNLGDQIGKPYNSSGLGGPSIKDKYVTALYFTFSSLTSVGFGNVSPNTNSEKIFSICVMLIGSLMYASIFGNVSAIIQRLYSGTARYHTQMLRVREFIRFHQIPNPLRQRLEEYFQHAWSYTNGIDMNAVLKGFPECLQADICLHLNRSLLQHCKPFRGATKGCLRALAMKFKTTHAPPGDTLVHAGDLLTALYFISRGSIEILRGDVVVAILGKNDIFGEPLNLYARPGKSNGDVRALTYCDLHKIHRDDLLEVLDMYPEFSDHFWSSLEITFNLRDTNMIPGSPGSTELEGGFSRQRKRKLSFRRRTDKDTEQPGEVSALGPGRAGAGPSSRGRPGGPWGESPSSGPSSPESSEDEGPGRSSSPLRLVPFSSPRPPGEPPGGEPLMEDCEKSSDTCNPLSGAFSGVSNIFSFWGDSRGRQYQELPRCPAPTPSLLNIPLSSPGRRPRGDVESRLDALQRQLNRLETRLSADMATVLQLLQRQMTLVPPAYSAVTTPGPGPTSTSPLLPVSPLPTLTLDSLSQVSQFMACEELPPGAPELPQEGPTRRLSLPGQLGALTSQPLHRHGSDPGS
Luciferin 4-monooxygenase (Photinus pyralis), sequence (P08659 whole entry, looked up): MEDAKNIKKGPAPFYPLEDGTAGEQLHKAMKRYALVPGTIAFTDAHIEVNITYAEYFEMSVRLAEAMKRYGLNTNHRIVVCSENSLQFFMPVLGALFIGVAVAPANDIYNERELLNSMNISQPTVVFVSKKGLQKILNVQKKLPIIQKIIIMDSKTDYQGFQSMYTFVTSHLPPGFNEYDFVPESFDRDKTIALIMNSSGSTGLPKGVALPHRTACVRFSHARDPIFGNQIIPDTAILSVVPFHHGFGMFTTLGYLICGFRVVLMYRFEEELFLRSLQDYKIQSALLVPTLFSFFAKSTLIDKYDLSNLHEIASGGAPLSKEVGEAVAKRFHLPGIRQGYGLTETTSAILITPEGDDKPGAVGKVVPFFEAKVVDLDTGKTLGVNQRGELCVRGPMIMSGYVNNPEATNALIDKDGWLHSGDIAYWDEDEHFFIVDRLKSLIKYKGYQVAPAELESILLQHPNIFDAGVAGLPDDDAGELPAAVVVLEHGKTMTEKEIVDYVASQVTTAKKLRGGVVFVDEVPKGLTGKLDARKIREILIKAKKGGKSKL

| Structure (SMILES) | Potency [1] | Potency [2] | Potency [3] | Potency [4] |
| --- | --- | --- | --- | --- |
| O=C1CCC(c2ccccc2)(C2CCN(Cc3ccccc3)CC2)C(=O)N1 (stereo not drawn) | 14.1 µM (active) | inactive | inactive |  |
| CC12CCC(C[N+](C)(CCC[N+](C)(C)C)C1)C2(C)C (stereo not drawn) | inactive | inactive | inactive |  |
| O=C(O)c1cc(N=Nc2ccc(O)c(C(=O)O)c2)ccc1O | inactive | 9.07 µM (active) | inactive | inactive |
| C[C@H]1O[C@@H](O[C@H]2[C@@H](O)C[C@H](O[C@H]3[C@@H](O)C[C@H](O[C@H]4CC[C@@]5(C)[C@H](CC[C@@H]6[C@@H]5C[C@@H](O)[C@]5(C)[C@@H](C7=CC(=O)OC7)CC[C@]65O)C4)O[C@@H]3C)O[C@@H]2C)C[C@H](O)[C@@H]1O | inactive | inactive | inactive | inactive |
| CC(C)c1ncc([N+](=O)[O-])n1C | inactive | inactive | inactive | inactive |
